“And” between values parts separate entries of the source, which are not always exact repeats. Equal values may be shown once. Inconclusive results are not listed. Where a structure was tested more than once in an assay, its records may differ in their call. The source made the active and inactive calls. Rule for the calls, unless noted: active = hit-call score of the fitted dose curve at least 0.9, where 1 is the maximum; inactive = score below 0.9.
Assays:
[1] = CCTE_Shafer_MEA_acute_AB: CCTE's Alamar Blue Assay for Cytotoxicity in the Neural Acute Assay, Shafer Lab (AID 2284069; active = hit-call score of the fitted dose curve at least 0.9, where 1 is the maximum;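 note: active compounds lower the viability signal compared with DMSO wells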)
How it was run: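 Read-out: resazurin fluorescence (ex 544, em 590 nm) after CTB reagent at 1:6 dilution in fresh media. Cells: primary rat cortical neuron networks, DIV 13 or 15, chemically exposed on MEA plates; DMSO as negative control/baseline.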

[2] = CCTE_Shafer_MEA_acute_LDH: CCTE's Lactate Dehydrogenase Assay for Cytotoxicity in the Neural Acute Assay, Shafer Lab (AID 2284086; active = hit-call score of the fitted dose curve at least 0.9, where 1 is the maximum;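 note: active means LDH release rises above DMSO vehicle level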)
How it was run: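 Rat cortical neurons cultured on microelectrode arrays; baseline 40-min recording, compound added, second 40-min recording; medium then sampled for released LDH (colorimetric kit, 490 nm). DMSO = negative control.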

[3] = CCTE_Shafer_MEA_dev_LDH: CCTE's Lactate Dehydrogenase Assay for Cytotoxicity in the Neural Network Formation Assay, Shafer Lab (AID 2284068; active = hit-call score of the fitted dose curve at least 0.9, where 1 is the maximum;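 note: exposure for twelve days from plating with re-dosing on DIV 5 and 9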)
How it was run: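 Rat cortical primary neurons, MEA culture; dosing day 0–12, full medium plus compound exchange DIV 5, 9. Read-out: LDH enzyme activity, spectrophotometric. DMSO = negative control/baseline; signal loss → cytotoxicity.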

[4] = UKN5_HCS_SBAD2_neurite_outgrowth: University of Konstanz (UKN) Leist Lab Neurite Outgrowth Assay in human iPSC-derived immature Dorsal Root Ganglia Neurons (UKN5) (AID 2284070); conditions: actives raise or lower the signal
How it was run: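 Read-out: calcein-AM-stained neurite area by high-content imaging, Hoechst H-33342 for viability, after 24 h exposure of iPSC-derived immature dorsal root ganglia neurons. Activity fitted in both directions relative to DMSO baseline.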

[5] = CCTE_Shafer_MEA_dev_AB: CCTE's Alamar Blue Assay for Cytotoxicity in the Neural Network Formation Assay, Shafer Lab (AID 2284083; active = hit-call score of the fitted dose curve at least 0.9, where 1 is the maximum;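 note: resazurin reduction fluorescence as viability of cultured neurons; twelve days of exposure from plating with re-dosing on DIV 5 and 9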)
How it was run: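 Rat cortical primary cultures, 1.5 x 10^5 cells/well on MEA; continuous compound exposure over 12 days of network development, re-dosed with full medium change DIV 5 and 9. Alamar Blue fluorescence; loss of signal = cytotoxicity vs DMSO baseline.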

[6] = CCTE_Shafer_MEA_dev_mutual_information_norm: CCTE's Neural Network Formation Assay for Mutual Information Normalization, Shafer Lab (AID 2284091);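 for AC50: mutual information between electrodes summarised as area under curve across four recording days; potency is for a decrease in mutual information relative to DMSO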
How it was run: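 Rat cortical cultures, 48-well MEA, continuous exposure DIV 0–12 with full media/compound change DIV 5 and 9. Readout: inter-electrode mutual information, AxIS adaptive spike detection; AUC across DIV 5/7/9/12 recordings; DMSO baseline, negative fitting direction.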

[7] = CCTE_Shafer_MEA_dev_correlation_coefficient_mean: CCTE's Neural Network Formation Assay for Mean Correlation Coefficient, Shafer Lab (AID 2284093);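 for AC50: well mean pairwise spike train correlation integrated as AUC over recording days 5 to 12; potency fitted for loss of correlation relative to DMSO vehicle wells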
How it was run: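 Rat cortical cultures, 1.5 x 10^5 cells/well, dosed from day 0 for 12 days. Spontaneous spikes recorded DIV 5/7/9/12; electrode-pair correlation coefficients averaged, AUC taken. Fit in loss direction vs DMSO.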

[8] = UKN2_HCS_IMR90_neural_migration: University of Konstanz (UKN) Leist Lab Neural Crest Cell Migration Assay in human induced IMR90 Pluripotent Stem Cells (UKN2) (AID 2284204); conditions: actives raise or lower the signal
How it was run: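 iPSC-derived IMR90 neural crest cells on PLO/laminin/fibronectin were seeded around silicone stoppers; after stopper removal, migration in N2-S medium with EGF and FGF ran 24 h before 24 h chemical exposure. Calcein-AM/Hoechst high-content imaging; bidirectional fit versus DMSO.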

[9] = UKN4_HCS_LUHMES_neurite_outgrowth: University of Konstanz (UKN) Leist Lab Neurite Outgrowth Assay in human LUHMES cells (UKN4) (AID 2284206); conditions: actives raise or lower the signal
How it was run: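 Day 0 switch to differentiation medium; day 2 replate (30000 cells/well) without cAMP and GDNF; compounds added 30 min–2 h later. At 23.5 h, 30 min calcein-AM/H-33342 live stain, then imaging.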

[10] = IUF_NPC1b_proliferation_BrdU_72hr: Leibniz Research Institute for Environmental Medicine (IUF) 72-hour Neural Progenitor Cell Bromodeoxyuridine (BrdU) Proliferation Assay (NPC1b) (AID 2284207)
How it was run: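 hNPC spheres (primary, GW 16-19 fetal cortex), single sphere/well, EGF+FGF medium; 72 h compound, no renewal; BrdU pulse last 16 h; luminescent ELISA; activity vs DMSO baseline; growth-factor withdrawal as positive control.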

Measured: AC50

COP(=S)(OC)Oc1ccc(SC)c(C)c1
inactive: [1]

CNC(=O)/C=C(\C)OP(=O)(OC)OC
inactive: [1] | [2]

O=C1c2ccccc2C(=O)N1SC(Cl)(Cl)Cl
inactive: [2]
active: [1] 20 µM

ClC1C(Cl)C(Cl)C(Cl)C(Cl)C1Cl (stereo unspecified)
not listed: [1] | [10]
inactive: all other assays above

COP(=S)(OC)Oc1ccc([N+](=O)[O-])cc1
inactive: [6] | [9] | [10]
active: [5] 24.3 µM | [7] 23 µM

CC1(c2ccc(Oc3ccccc3)cc2)OC(=O)N(Nc2ccccc2)C1=O (stereo unspecified)
active: [3] 3.28 µM | [5] 4.56 µM | [6] 1.34 µM | [7] 1.79 µM
inactive: [8] | [10]

Oc1ccc(Cl)cc1Cc1ccccc1
inactive: [1] | [2]

COP(=O)(OC)OC=C(Cl)Cl
active: [3] 3.8 µM | [5] 30.4 µM | [6] 0.378 µM | [7] 0.656 µM
inactive: [3] | [6] | [7] | [8] | [10]

O=C(O)COc1ccc(Cl)cc1Cl
inactive: [5] | [7] | [8]
active: [3] 15 µM | [6] 12.1 µM | [10] 50.1 µM

Clc1ccccc1-c1nnc(-c2ccccc2Cl)nn1
inactive: [1] | [2]

CC[C@H](C)[C@H]1O[C@]2(C=C[C@@H]1C)C[C@@H]1C[C@@H](C/C=C(\C)[C@@H](O[C@H]3C[C@H](OC)[C@@H](O[C@H]4C[C@H](OC)[C@@H](O)[C@H](C)O4)[C@H](C)O3)[C@@H](C)/C=C/C=C3\CO[C@@H]4[C@H](O)C(C)=C[C@@H](C(=O)O1)[C@]34O)O2 (tested in a mixture with another compound)
active: [3] 522 nM and 0.537 nM | [5] 7.85 µM | [6] 2.68 nM and 0.647 nM | [7] 89.5 nM and 4.11 nM | [8] 3.78 µM | [10] 8.2 µM
inactive: [5] | [2]

CNC(=O)CSP(=S)(OC)OC
active: [3] 66.6 µM and 24.2 µM | [5] 50 µM and 26.8 µM | [6] 50 µM | [7] 50 µM and 15 µM
inactive: [6] | [10]

O=C(O)CCCOc1ccc(Cl)cc1Cl
inactive: [1] | [2]

O=[N+]([O-])/N=C1\NCCN1Cc1ccc(Cl)nc1
not listed: [1] | [2] | [5]
inactive: all other assays above

CC(C)N(C(=O)COc1nnc(C(F)(F)F)s1)c1ccc(F)cc1
inactive: [3] | [4] | [5] | [2] | [6] | [7] | [8] | [9] | [10]
active: [3] 15 µM | [5] 7.79 µM | [7] 15 µM

O=C(O)C(F)(F)C(F)(F)C(F)(F)C(F)(F)C(F)(F)C(F)(F)C(F)(F)F
active: [4] 899 µM | [9] 78.1 µM | [10] 6.45 µM and 11.7 µM
inactive: [3] | [6] | [7] | [8]

C[C@H]1[C@H](c2ccc(Cl)cc2)SC(=O)N1C(=O)NC1CCCCC1
inactive: [2]

CCCN(CCOc1c(Cl)cc(Cl)cc1Cl)C(=O)n1ccnc1
inactive: [1] | [2]

O=S1OCC2C(CO1)C1(Cl)C(Cl)=C(Cl)C2(Cl)C1(Cl)Cl (stereo unspecified)
active: [3] 8.55 µM | [5] 9.32 µM | [6] 7.83 µM | [7] 8.13 µM | [8] 13.9 µM | [9] 16.3 µM
inactive: [1] | [2] | [10]

CCC(C)(C)C(=O)OC1=C(c2ccc(Cl)cc2Cl)C(=O)OC12CCCCC2
not listed: [4] | [8]
inactive: all other assays above

CCC(C)Nc1c([N+](=O)[O-])cc(C(C)(C)C)cc1[N+](=O)[O-] (stereo unspecified)
inactive: [1]

Oc1cc(Cl)ccc1Oc1ccc(Cl)cc1Cl
inactive: [1] | [2]
active: [3] 6.58 µM | [5] 14.2 µM | [6] 8.5 µM | [7] 9.23 µM

CCCN(CCC)c1c([N+](=O)[O-])cc(C(F)(F)F)cc1[N+](=O)[O-]
inactive: [1] | [2]

O=S(=O)(O)C(F)(F)C(F)(F)C(F)(F)C(F)(F)C(F)(F)C(F)(F)C(F)(F)C(F)(F)F
active: [3] 16.4 µM | [4] 752 µM | [5] 50 µM | [6] 25 µM | [7] 68.6 µM | [8] 114 µM | [9] 19.1 µM | [10] 12.6 µM
inactive: [3] | [1] | [6] | [7] | [8] | [10]

N#Cc1c(Cl)c(Cl)c(Cl)c(C#N)c1Cl
inactive: [1]

CC1(C)C(C=C(Cl)Cl)C1C(=O)OC(C#N)c1ccc(F)c(Oc2ccccc2)c1 (stereo unspecified)
inactive: [3] | [1] | [5] | [2] | [8]
active: [3] 42.3 µM | [5] 64.4 µM | [6] 268 nM and 6.41 µM and 2.77 µM | [7] 1.06 µM and 8.22 µM and 7.24 µM | [10] 8.05 µM

N#CN
inactive: [1] | [2]

— PubChem BioAssay (EPA / NIEHS)
